BoNT-F LC inh: blocks Botulinum neurotoxin F light chain protease. Multiplex microsphere protease cleavage assay, flow cytometry. inhibition, % at 10 µM. hit rate 0.22% among 360,000. AID 588497; in the data active = inhibition above about 35%, passing the limit was not always enough; note: plate controls were buffer without enzyme for full effect and enzyme alone for no effect
Bead autofluor: counter-screen for toxin protease inhibitors: compound fluorescence; compound autofluorescence counterscreen, microsphere flow cytometry; active compounds read high; fluorescence intensity (no concentration beside the values); hit rate 3.1% among 360,000; AID 624483; in the data active = fluorescence intensity above about 16000
Anthrax LF prot: inhibitors of Bacillus anthracis lethal factor protease; P15917; AID 588501; inhibition, % at 10 µM; hit rate 0.12% among 360,000; multiplex microsphere protease cleavage assay, LF; in the data active = inhibition above about 30%; note: plate controls were buffer without enzyme for full effect and enzyme alone for no effect
Mtb FBA inh: inhibitors of M. tuberculosis fructose-bisphosphate aldolase; P9WQA3; purified M. tuberculosis FBA, fluorescence read-out; inhibition, % at 1 µM; hit rate 2.3% among 360,000;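 note: 0% = vehicle and 100% = reference inhibitor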
Target sequence (P9WQA3 whole entry, looked up): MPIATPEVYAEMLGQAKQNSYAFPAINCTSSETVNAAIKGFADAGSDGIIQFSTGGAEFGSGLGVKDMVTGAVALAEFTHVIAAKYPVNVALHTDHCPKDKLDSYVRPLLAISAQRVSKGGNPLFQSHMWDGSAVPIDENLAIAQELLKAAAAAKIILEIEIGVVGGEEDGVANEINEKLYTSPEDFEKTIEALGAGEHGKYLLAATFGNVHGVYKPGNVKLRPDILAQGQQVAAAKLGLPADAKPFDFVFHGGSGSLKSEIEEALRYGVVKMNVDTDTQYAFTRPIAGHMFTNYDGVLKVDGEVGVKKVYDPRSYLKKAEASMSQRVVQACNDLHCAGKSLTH
BoNT-A LC inh2: BoNT A light chain protease inhibition. multiplex microsphere protease substrate cleavage, flow cytometry. hit rate 0.17% among 360,000. inhibition, % at 10 µM; in the data active = inhibition above about 30%; note: plate controls were buffer without enzyme for full effect and enzyme alone for no effect
GDH-TPI counter-1: inhibits GDH-TPI coupling enzymes, artifact for Mtb FBA screen; GDH-TPI coupled enzyme counterscreen, NADH absorbance; inhibition, % at 4.8 µM; hit rate 1.2% among 360,000; AID 588335; in the data active = inhibition above about 30%;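 note: 0% = DMSO wells and 100% = wells lacking the enzyme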
Mtb FBA inh conf: confirmation of M. tuberculosis fructose-bisphosphate aldolase inhibitors | shares compounds with Mtb FBA inh | purified M. tuberculosis FBA, fluorescence read-out | hit rate 78% among 5,600 | AID 651616 | inhibition, % at 1 µM;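 note: 0% = vehicle wells and 100% = reference inhibitor wells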
GDH-TPI counter-2: counter-screen for M. tuberculosis FBA inhibitors: GDH-TPI coupled enzyme inhibition. shares compounds with Mtb FBA inh. GDH-TPI coupled enzyme counterscreen, fluorescence. inhibition, % at 1 µM. hit rate 81% among 5,600. AID 652141; in the data active = inhibition above about 10%
Active calls of the source: *. An excerpt weighted towards active compounds, which were near 6.6% of everything screened. Cut-off read from the data, not from the text of the source, unless noted: active = inhibition above about 27%; inactive = the rest.

COc1cc(OC)cc(C(=O)N2CCN(c3ccc(N4CCOCC4)nn3)CC2)c1 was read as BoNT-F LC inh -2, Bead autofluor inconclusive, Anthrax LF prot -1, Mtb FBA inh 28*, BoNT-A LC inh2 0, GDH-TPI counter-1 12, Mtb FBA inh conf -3 and GDH-TPI counter-2 -8.
Cc1ccc(OCc2nnc(SCC(=O)O)n2N)cc1 was read as BoNT-F LC inh -10, Bead autofluor 9404, Anthrax LF prot 0, Mtb FBA inh 1, BoNT-A LC inh2 0 and GDH-TPI counter-1 5.
Screening O=c1cc(C=NNc2ccccc2)[nH]c(=O)[nH]1 returned BoNT-F LC inh -1, Bead autofluor 3312, Anthrax LF prot -3, Mtb FBA inh -4, BoNT-A LC inh2 0 and GDH-TPI counter-1 22.
CCOC(=O)c1cnc(Cc2ccccc2)[nH]c1=O was read as BoNT-F LC inh -26, Bead autofluor 4146, Anthrax LF prot 5, Mtb FBA inh 3, BoNT-A LC inh2 4 and GDH-TPI counter-1 1.
Screening O=C(NC(c1ccc2c(c1)OCO2)c1ccccn1)C1CCN(CCOc2ccccc2)CC1 (configuration not stated) returned BoNT-F LC inh -3, Bead autofluor 3900, Anthrax LF prot -3, Mtb FBA inh -3, BoNT-A LC inh2 0 and GDH-TPI counter-1 -4.
`COCc1cc(=O)n2[nH]cc(-c3ccsc3)c2n1` gave BoNT-F LC inh 19, Bead autofluor 3386, Anthrax LF prot -8, Mtb FBA inh 55*, BoNT-A LC inh2 2, GDH-TPI counter-1 2, Mtb FBA inh conf 94* and GDH-TPI counter-2 84*.
For COc1cccc(N2CCN(c3ncccn3)CC2)c1 the results were BoNT-F LC inh -15, Bead autofluor 9764, Anthrax LF prot 4, Mtb FBA inh 2, BoNT-A LC inh2 0 and GDH-TPI counter-1 4.
For Cc1ccc(NC(=O)CN(C)S(=O)(=O)c2cccs2)c(Br)c1 the results were BoNT-F LC inh 4, Bead autofluor 6383, Anthrax LF prot -1, Mtb FBA inh 1, BoNT-A LC inh2 -2 and GDH-TPI counter-1 9.
For CC1(C)S[C@@H]2[C@H](NC(=O)[C@H](N)c3ccccc3)C(=O)N2[C@H]1C(=O)OC1OC(=O)c2ccccc21 (some centres not stated) the results were BoNT-F LC inh -10, Bead autofluor 4274, Anthrax LF prot 4, Mtb FBA inh 66*, BoNT-A LC inh2 -1, GDH-TPI counter-1 7, Mtb FBA inh conf active and GDH-TPI counter-2 160*.
`N#Cc1c(N)n(-c2ccc(O)cc2)c2nc3ccccc3nc12` gave BoNT-F LC inh 2, Bead autofluor 4130, Anthrax LF prot -5, Mtb FBA inh 0, BoNT-A LC inh2 1 and GDH-TPI counter-1 2.
For CC(=O)OCC1OC(Sc2cccc3cccnc23)C(OC(C)=O)C(OC(C)=O)C1OC(C)=O (configuration not stated) the results were BoNT-F LC inh inconclusive, Bead autofluor 4080, Anthrax LF prot 0, Mtb FBA inh 36*, BoNT-A LC inh2 1, GDH-TPI counter-1 -3, Mtb FBA inh conf active and GDH-TPI counter-2 159*.
`O=C(O)CSc1nc(-c2ccccc2)c(-c2ccccc2)[nH]1` gave BoNT-F LC inh -9, Bead autofluor 4397, Anthrax LF prot -5, Mtb FBA inh 29*, BoNT-A LC inh2 0, GDH-TPI counter-1 -3, Mtb FBA inh conf 1 and GDH-TPI counter-2 1.
Cc1ccc(NC(=O)C2CCN(S(=O)(=O)c3ccc4c(c3)NC(=O)C(C)S4)CC2)cc1Cl (configuration not stated) was read as Mtb FBA inh 1 and GDH-TPI counter-1 -10.
CCCCC(=O)Nc1cc2nn(-c3ccc(OC)cc3)nc2cc1C was read as BoNT-F LC inh 9, Bead autofluor 9743, Anthrax LF prot 12, Mtb FBA inh 27*, BoNT-A LC inh2 1, GDH-TPI counter-1 -1, Mtb FBA inh conf 151* and GDH-TPI counter-2 121*.
Screening COC(=O)C1C(O)=C(C=Nc2cccc3ccccc23)C(=O)CC1(C)C (configuration not stated) returned BoNT-F LC inh 0, Bead autofluor 5626, Anthrax LF prot -9, Mtb FBA inh 32*, BoNT-A LC inh2 0, GDH-TPI counter-1 5, Mtb FBA inh conf 131* and GDH-TPI counter-2 93*.

From PubChem BioAssay
